According to PubChem BioAssay AID764 (NMMLSC, 2007):
The whole screen tested about 190,000 compounds, of which about 220 (0.12%) were called active. Not shown: some 2% with an inconclusive outcome. Shown is part of a subset that was picked to be rich in actives. Values without a mark were called inactive.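 Rule for the calls: active = GTP binding at least 20 percentage points away from the 100% baseline, in either direction, so actives lie on both sides; inconclusive = Compound likely fluorescent itself, or too few beads counted; inactive = the rest.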

Target: Ras-related C3 botulinum toxin substrate 1 (Homo sapiens) (UniProt P63000)
Experiment: GTP binding modulators of activated mutant Rac1, primary screen, biochemical, bead-based flow cytometry, multiplex, fluorescent GTP (AID 764)
Settings: GST-Rac1 activated beads, at 10 µM, actives lie on both sides, 100% means binding = to untreated wells

| Compound | percent activity (GTP binding) |
| --- | --- |
| C=CCn1c(CNC(=O)c2ccco2)nnc1SCC(=O)c1ccc(OC)cc1 | 97% |
| CCc1ccc(-n2c(SCc3cc(=O)n4cc(Br)ccc4n3)nc3[nH]ncc3c2=O)cc1 | 94% |
| Cc1ccc(SC(CC(=O)c2ccc(C(C)(C)C)cc2)C(=O)O)cc1 (centres undefined) | 74% (active) |
| CN1C=CC=C/C1=C1\SC(=S)N(Cc2ccccc2)C1=O | 97% |
| CCCCN(C(=O)c1ccc(OC(F)(F)F)cc1)c1c(N)n(CCC)c(=O)[nH]c1=O | 96% |
| COc1cccc(CNC(=O)CCC2CCCN(C(=O)c3ccoc3C)C2)c1 (centres undefined) | 95% |
| CCOC(=O)C(=Cc1ccccc1OC)C(=O)OCC | 89% |
| Cn1cnnc1SCC(=O)NNC(=O)COc1ccc(Br)cc1 | 98% |
| CCC(=O)N1c2ccccc2NC2=C(C(=O)CCC2)C1c1ccco1 (centres undefined) | 98% |
| O=C(CN1CCSCC1)N/N=C/c1ccc(Cl)cc1 | 95% |
| Cc1csc(NC(=O)Nc2ccccc2[N+](=O)[O-])n1 | 97% |
| O=C(O)c1ccc(/C=N/NC(=S)NCc2ccccc2)cc1 | 94% |
| CCOc1cc(NS(=O)(=O)c2ccc(OC)cc2)c(OCC)cc1NC(C)=O | 97% |
| Cc1cccc(NC(=O)Nc2ccc3c(c2)OCO3)n1 | 97% |
| Cc1nn(CC2CC2)c(=O)n1N(C)c1ncc(C(F)(F)F)cc1Cl | 96% |
| O=C(NC(=S)Nc1ccc(S(=O)(=O)Nc2ncccn2)cc1)c1cccc(Br)c1 | 92% |
| CC(C)Oc1ccccc1C(=O)NC(CO)C(=O)O (centres undefined) | 96% |
| CN(C)S(=O)(=O)c1ccc2oc(SCC(=O)Nc3ccccc3F)nc2c1 | 95% |
| O=C(O)/C=C/c1cn(Cc2ccccc2)nc1-c1cccs1 | 130% [activator] (active) |
| CCOc1ccc(N2C(=O)Nc3ccccc3C2(O)C(=O)NCc2ccco2)cc1 (centres undefined) | 99% |
| O=C(c1ccc(F)cc1)n1cc(C(=S)N2CCOCC2)c2ccccc21 | 98% |
| COCCN(CCOC)S(=O)(=O)c1ccc(C(=O)Nc2nc3c(s2)CCc2ccccc2-3)cc1 | 100% |

| Compound | percent activity (GTP binding) |
| --- | --- |
| C/C(=N/N1CCN(Cc2cccc3ccccc23)CC1)c1cccnc1 | 95% |
| Cc1cc(C(=O)Cn2cnc3cc([N+](=O)[O-])ccc3c2=O)c(C)n1CC1CCCO1 (centres undefined) | 90% |
| C/C(CC(=O)Nc1ccc(C)cc1C)=N\NC(=O)C(C)C | 98% |
| CCn1c(CNC(=O)c2ccco2)nnc1SCC(=O)Nc1cccc(F)c1 | 98% |
| NS(=O)(=O)c1ccc(NC(=O)COC(=O)CCc2c[nH]c3ccccc23)cc1 | 99% |
| COc1ccc(OC)c(CNC(=O)c2cc(=O)[nH]c3ccc(S(=O)(=O)N4CCCC4)cc23)c1 | 95% |
| CC(C(=O)NCC1CCCCC1)N(C)Cc1cccc(Cl)c1 (centres undefined) | 95% |
| O=C(Cc1ccc(Cl)cc1)NCc1nc(-c2ccccc2)no1 | 91% |
| COc1cc(N2C(=O)c3ccccc3C2=O)c(Cl)cc1C(=O)OCC(=O)N1CCOCC1 | 97% |
| Cc1ccc(-n2cc(CN(C)Cc3nccn3C)c(-c3cccc(C)c3)n2)cc1 | 97% |
| O=C(O)c1cccc(NC(=O)c2cc(-c3cccc(Cl)c3)nc3ccccc23)c1 | 93% |
| Brc1cc(/C=N/n2cnnc2)oc1Br | 100% |
| COc1ccc(N2C(=O)CC(Nc3ccc(F)cc3)C2=O)c([N+](=O)[O-])c1 (centres undefined) | 93% |
| CCOc1cc(NC(=S)NCCCN(C)C)c(OCC)cc1NC(=O)C1CC1 | 95% |
| CCOC(=O)CNc1nc(Cl)nc(Nc2ccccc2)n1 | 96% |
| O=C(CSc1ccc(-c2ccco2)nn1)NCc1ccc2c(c1)OCO2 | 96% |
| Cc1ccc(CN(Cc2cccnc2)C(=S)Nc2cc(Cl)ccc2C)cc1 | 95% |
| COc1ccc(C2C(C#N)=C(N)N(c3ncn[nH]3)C3=C2C(=O)CCC3)cc1 (centres undefined) | 96% |
| Cc1cccc(C)c1NC(=O)C1CCCN1C(=O)OC(C)(C)C (centres undefined) | 97% |
| CN1CCN(c2ccc(NC(=O)c3ccc4c(c3)OCCO4)cc2Cl)CC1 | 98% |
| COc1ccc(NS(=O)(=O)c2cc(NC(=O)C3CCCCC3)ccc2N2CCOCC2)cc1 | 96% |
| COCCCNC(NC(=O)c1ccc(OC)cc1)C(Cl)(Cl)Cl (centres undefined) | 95% |

| Compound | percent activity (GTP binding) |
| --- | --- |
| CSc1nsc(SC)c1NC(=O)OC1CCCCC1 | 33% (active) |
| CCN(C(=O)Cc1nc(N)n[nH]1)C1(C(=O)Nc2ccccc2)CCCCC1 | 97% |
| CN(C)c1ccc2c(=O)[nH][nH]c(=O)c2c1 | 99% |
| Cc1ccnc(NC(=O)CCC(=O)N(CC(=O)NCCc2ccccc2)Cc2cccs2)c1 | 97% |
| CCc1cc2c(=O)c(-c3nc4ccccc4n3C)c(CCCC(=O)O)oc2cc1OC(=O)C(C)(C)C | 94% |
| CCOP(=O)(OCC)C(Nc1ccc([N+](=O)[O-])cc1)c1ccc(Cl)cc1 (centres undefined) | 92% |
| CN(C)N(C)C(=O)C(O)(c1ccccc1)c1ccccc1 | 96% |
| CN(C)CCOc1cccc(Br)c1 | 95% |
| C=CCN(CC=C)S(=O)(=O)c1ccc(C(=O)Nc2nc3c(s2)CCc2ccccc2-3)cc1 | 54% (active) |
| O=Cc1ccc(OCc2cn3ccccc3n2)cc1 | 97% |
| N=C1C(c2nc3ccccc3s2)=C(O)CN1NC(=O)c1ccc([N+](=O)[O-])cc1 | 84% |
| Cc1ccc(O)c(NC(=S)NC(=O)COc2ccc(Br)cc2)c1 | 92% |
| Cc1nnc(CN(C)Cc2cn[nH]c2-c2ccc(-c3ccccc3)cc2)o1 | 97% |
| COC(=O)C1=C(C)N(C)C(=O)NC1c1ccc([N+](=O)[O-])o1 (centres undefined) | 93% |
| CCC(C)c1ccc(NC(=S)NCc2ccccn2)cc1 (centres undefined) | 94% |
| O=C(c1ccncc1)N1CCN(c2ccc3ccccc3n2)CC1 | 98% |
| Cc1c(Br)c([N+](=O)[O-])nn1CC(=O)N1CCN(Cc2ccccc2)CC1 | 98% |
| CC(CC(=O)C1C(C)C=CCC1(C)C)NNC(N)=O (centres undefined) | 95% |
| COc1cc(/C=C/C2=CC(C)(C)NC(=S)N2)cc(OC)c1OC | 94% |
| Cn1c(N)c(C(=O)COC(=O)c2cnc(Cl)c(Cl)c2)c(=O)n(C)c1=O | 93% |
